31 compounds from PubChem BioAssay (NCATS) can be followed below.

Records with an inconclusive call do not appear. A number with no mark means an inactive call. Active and inactive are the calls of the source. The call rests on the fitted dose curve; in most records, active means well fitted curve in the direction sought with a large enough effect; inconclusive means small, poorly fitted or top-dose-only effect, or another doubt; inactive means no such curve, though single readings can be large; an effect the other way counts as inactive or inconclusive.

Experiment [1] has as its target Rap guanine nucleotide exchange factor 3 (Homo sapiens) (UniProt O95398). The experiment in a line: Confirmatory qHTS for antagonist of cAMP-regulated guanine nucleotide exchange factor 3 (EPAC1) (AID 1645880). Further: nearly all actives have a fitted effect of over 55% in size. Further: potency means the concentration at half of the fitted maximal effect.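 On activity, negative = inhibition: plate controls were DMSO only for no effect and full effect of the ATA control for full effect.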 The conditions noted are these: EPAC1 Rap1B-BODIPY-GDP exchange, fluorescence; activity, negative = inhibition: at 115 µM (top of the series). The procedure, abridged: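 Nucleotide exchange uses 100 nM EPAC1, 250 nM RAP1B-BODIPY-GDP and 50 uM GDP, with compounds in a concentration-titration series. After 5 min at room temperature, fluorescence (480 nm ex/540 nm em) is read every 5 min for 30 min. Data are normalized to control ATA and DMSO.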

For experiment [2] the target is unchanged. The experiment in a line: Confirmatory qHTS for agonist of cAMP-regulated guanine nucleotide exchange factor 3 (EPAC1) (AID 1645881). Further: nearly all actives have a fitted effect of over 75% in size. Further: potency means the concentration at half of the fitted maximal effect.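 On activation: EPAC1 catalysed release of BODIPY-GDP from Rap1B seen as fluorescence loss; 100% = effect of cAMP agonist control.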
Experiment [3] shares this target. As to the kind of experiment: Counterscreen qHTS for antagonist of cAMP-regulated guanine nucleotide exchange factor 3 (EPAC1) (AID 1645888).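 Further: fluorescence loss as bound BODIPY-GDP is released from Rap1B; % of control where 0% means no effect.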 The procedure, abridged:
(§1)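 Rap1B-BODIPY-GDP 250 nM + GDP 50 uM; cpds 7-pt, final 9.74 nM–152 uM (activator mode) or from 7.32 nM upwards (inhibitor mode); RT; FI 480/540 nm at 5 and 30 min, then ± cAMP, reread.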

The target is the same in experiment [4]. As to the kind of experiment: Counterscreen qHTS for agonist of cAMP-regulated guanine nucleotide exchange factor 3 (EPAC1) (AID 1645889). Further: nearly all actives have a fitted effect of over 40% in size. Further: potency means the concentration at half of the fitted maximal effect. On activation: % of control where 0% means no effect. The procedure, abridged:
as §1

Rap guanine nucleotide exchange factor 3 (Homo sapiens), sequence (O95398 whole entry, looked up): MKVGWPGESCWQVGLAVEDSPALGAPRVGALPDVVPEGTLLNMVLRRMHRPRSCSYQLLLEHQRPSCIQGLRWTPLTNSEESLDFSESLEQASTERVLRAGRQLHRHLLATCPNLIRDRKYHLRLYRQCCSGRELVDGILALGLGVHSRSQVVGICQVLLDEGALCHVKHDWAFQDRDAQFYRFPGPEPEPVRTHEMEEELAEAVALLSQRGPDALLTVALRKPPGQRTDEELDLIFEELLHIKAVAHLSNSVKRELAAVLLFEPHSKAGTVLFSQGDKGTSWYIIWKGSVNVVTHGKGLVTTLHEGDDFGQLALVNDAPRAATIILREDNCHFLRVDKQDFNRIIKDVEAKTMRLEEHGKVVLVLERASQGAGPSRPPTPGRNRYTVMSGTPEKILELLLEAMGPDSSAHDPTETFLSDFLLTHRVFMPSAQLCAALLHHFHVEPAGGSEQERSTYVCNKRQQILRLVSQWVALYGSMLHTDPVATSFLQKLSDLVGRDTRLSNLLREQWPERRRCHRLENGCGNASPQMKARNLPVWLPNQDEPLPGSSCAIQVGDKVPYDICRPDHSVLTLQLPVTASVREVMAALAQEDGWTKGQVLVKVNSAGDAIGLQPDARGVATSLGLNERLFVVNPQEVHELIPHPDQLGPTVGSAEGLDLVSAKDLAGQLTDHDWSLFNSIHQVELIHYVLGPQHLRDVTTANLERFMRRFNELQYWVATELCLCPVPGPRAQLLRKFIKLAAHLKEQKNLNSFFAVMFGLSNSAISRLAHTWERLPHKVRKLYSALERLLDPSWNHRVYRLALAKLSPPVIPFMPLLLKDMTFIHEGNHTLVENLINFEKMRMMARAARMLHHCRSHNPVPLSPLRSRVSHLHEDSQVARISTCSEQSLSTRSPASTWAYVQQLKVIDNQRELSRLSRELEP

`COc1ccc(C2=CC3=C(Br)C(=O)C(C)(OC(=O)c4cccs4)C(=O)C3=CO2)cc1` (centres undefined): in experiment [1], the Potency is 16.9 µM (active). Moreover, the Potency entry in experiment [2] and in experiment [3] was “inactive” in each case.

In the case of `COc1ccc(Nc2cccc3ccccc23)cc1`, the Potency entry in experiment [1], in experiment [2] and in experiment [3] was “inactive” each time.

As for `CCOc1ccc(S(=O)(=O)N2CCCCC2)c(C)c1C`, the Potency result in experiment [1], in experiment [2] and in experiment [3] was “inactive” throughout.

Regarding `COc1ccc(C2CC(=O)Oc3cc(C)cc(C)c32)cc1` (centres undefined), the Potency result in experiment [1], in experiment [2] and in experiment [3] was “inactive” throughout.

As to `CC1CCCN(C2(O)C(=O)Nc3c(C(F)(F)F)cccc32)C1` (centres undefined), the Potency result in experiment [1] and in experiment [2] was “inactive” each time. The activity change, negative = inhibition in experiment [3] is -14.6% [at 30.8 µM].

Take `O=C1OC(c2ccccc2)(c2ccccc2)c2ccsc21`: the Potency result in experiment [1], in experiment [2] and in experiment [3] was “inactive” in each case.

Turning to `Cc1ccc(O)c(C(=O)c2cc(C#N)c(=O)n(-c3nccs3)c2)c1`, the Potency result in experiment [1] and in experiment [3] was “inactive” in each case. Besides, the results for the Potency in experiment [2] and in experiment [4] were 100 µM (active) and 35.5 µM (active), respectively.

As for `CCCC[C@@H]1C=C(C(=O)O)[C@H](c2ccc(Cl)c(Cl)c2)N1S(=O)(=O)c1ccc(C)cc1`, the Potency in experiment [1] is 84.9 µM (active). The Potency result in experiment [2], in experiment [3] and in experiment [4] was “inactive” in each case.

Take `COc1ccc(Cl)cc1NC(=O)CN1c2ccccc2CC1C` (centres undefined): the Potency entry in experiment [1], in experiment [2] and in experiment [3] was “inactive” each time.

For `Cc1cc(C)c(C(=O)c2ccccc2)c(C)c1`, the Potency entry in experiment [1], in experiment [2], in experiment [3] and in experiment [4] was “inactive” in each case.

Take `CNc1snc(C)c1C(=O)OCC(=O)Nc1ccc(C)cc1F`: the Potency result in experiment [1], in experiment [2], in experiment [3] and in experiment [4] was “inactive” throughout.

As for `COC(=O)c1ccc2nc(C3CCCCC3)c(Cc3ccccc3)n2c1`, the Potency result in experiment [1] and in experiment [2] was “inactive” throughout. Moreover, the activity change, negative = inhibition in experiment [3] is 6.26% [at 30.8 µM]. Moreover, in experiment [4], the activation was 9.29% [at 30.8 µM].

For the compound `Cc1ccc(C2(c3noc(CN(C)CC4CCCCO4)n3)CCCC2)cc1` (centres undefined), the Potency entry in experiment [1] and in experiment [2] was “inactive” each time. In addition, the activity change, negative = inhibition in experiment [3] is -7.57% [at 30.8 µM]. Besides, the activation in experiment [4] is -0.372% [at 30.8 µM].

`O=C(O)Cc1ccc(NC(=O)C(c2ccccc2)c2ccccc2)cc1`: the Potency entry in experiment [1] and in experiment [2] was “inactive” throughout. Besides, the activity change, negative = inhibition in experiment [3] was -6.7% [at 30.8 µM]. The activation in experiment [4] was 5.55% [at 30.8 µM].

`CC1(C(=O)Nc2ccc3c(c2)OCO3)CCN1Cc1cccc2c1OCO2` (centres undefined): the Potency result in experiment [1] and in experiment [2] was “inactive” in each case. For the same compound, the activity change, negative = inhibition in experiment [3] was -9.44% [at 30.8 µM]. Also, in experiment [4], the activation was 19.3% [at 30.8 µM].

Regarding `CC(C)CN(C(=O)c1ccco1)c1nc2ccccc2s1`, the Potency entry in experiment [1], in experiment [2], in experiment [3] and in experiment [4] was “inactive” throughout.

For the compound `COC(=O)c1ccc2nc(-c3ccc(Cl)cc3)c(CC3CCCCC3)n2c1`, the Potency entry in experiment [1], in experiment [2], in experiment [3] and in experiment [4] was “inactive” each time.

With `COCCN(CCOC)Cc1cc(=O)oc2cc(C)cc(C)c12`, the Potency result in experiment [1], in experiment [2], in experiment [3] and in experiment [4] was “inactive” throughout.

On to `COc1ccc(-c2noc(CN(C(=O)c3c(-c4ccccc4Cl)noc3C)C(C)C)n2)cc1`, for which the Potency entry in experiment [1], in experiment [2], in experiment [3] and in experiment [4] was “inactive” each time.

As to `Cn1ccc2c(N3CCCCCCC3)cc3c(c21)C1CCC3O1` (centres undefined), the Potency entry in experiment [1], in experiment [2] and in experiment [3] was “inactive” in each case.

For `Cc1ccc(C2N(c3ccc(Cl)cc3)C(=O)N3CCCN23)cc1` (centres undefined), the Potency entry in experiment [1], in experiment [2], in experiment [3] and in experiment [4] was “inactive” each time.

With `CC(C)c1nc2cc(Cl)ccc2n(Cc2ccccc2)c1=O`, the Potency entry in experiment [1], in experiment [2], in experiment [3] and in experiment [4] was “inactive” throughout.

In the case of `Cc1cc(C)c2c(c1)OC(=O)CC2c1ccccc1C` (centres undefined), the Potency result in experiment [1], in experiment [2], in experiment [3] and in experiment [4] was “inactive” each time.

As for `COc1ccc(C(=O)N(Cc2ccccc2)c2cccc(C)c2)cc1`, the Potency result in experiment [1], in experiment [2], in experiment [3] and in experiment [4] was “inactive” each time.

In the case of `CCC(=O)OC1CC(C)N(C(=O)c2ccccc2)c2ccc(C)cc21` (centres undefined), the Potency entry in experiment [1], in experiment [2], in experiment [3] and in experiment [4] was “inactive” each time.

Turning to `CC1CCCN(C2(O)C(=O)Nc3ccc(Br)cc32)C1` (centres undefined), the Potency entry in experiment [1], in experiment [2] and in experiment [3] was “inactive” in each case.

As for `O=C(Cc1c(F)cccc1Cl)Nc1ccc(S(=O)(=O)Nc2nccs2)cc1`, the Potency result in experiment [1] and in experiment [2] was “inactive” in each case. Further, the activity change, negative = inhibition in experiment [3] is 4.41% [at 30.8 µM]. Besides, in experiment [4], the activation is 17.6% [at 30.8 µM].

Regarding `Cc1ccc(CN(Cc2ccco2)C(=O)c2ccco2)cc1`, the Potency result in experiment [1] and in experiment [2] was “inactive” in each case. Also, the activity change, negative = inhibition in experiment [3] is -4.7% [at 30.8 µM]. Also, in experiment [4], the activation was 27.7% [at 30.8 µM].

Consider `COc1ccc(NS(=O)(=O)c2ccc(S(=O)(=O)N3CCCC3)cc2)cc1`, for which the Potency result in experiment [1] and in experiment [2] was “inactive” each time. Moreover, in experiment [3], the activity change, negative = inhibition is -8.86% [at 30.8 µM]. Also, in experiment [4], the activation is 24.5% [at 30.8 µM].

On to `CCOc1nc(-c2ccccc2Cl)nc2ccccc12`, for which the Potency result in experiment [1], in experiment [2] and in experiment [3] was “inactive” in each case.

Consider `COC(=O)c1ccc2nc(-c3ccc(F)cc3)c(Cc3cccc(F)c3)n2c1`, for which the Potency entry in experiment [1], in experiment [2], in experiment [3] and in experiment [4] was “inactive” throughout.
